# Measured values taken from publication PMC7862700, “An all-to-all approach to the identification of sequence-specific readers for epigenetic DNA modifications on cytosine”.
# Legend:
# Assay in all cases: DAPPL (digital affinity profiling via proximity ligation, sequencing); 10 mM Tris-HCl pH 7.5, 50 mM NaCl, 1 mM DTT, 4% glycerol, room temperature, 30 min; GST-TFs on glutathione beads, 16-mer random dsDNA library, 0.1% formaldehyde crosslink after washing; high values mean tight binding
# [1] = target: T1, FLI1 (Homo sapiens, UniProt Q01543 1-452); conditions: protein: recombinant; tags: N-terminal GST; dsDNA, one strand shown
# T1 sequence: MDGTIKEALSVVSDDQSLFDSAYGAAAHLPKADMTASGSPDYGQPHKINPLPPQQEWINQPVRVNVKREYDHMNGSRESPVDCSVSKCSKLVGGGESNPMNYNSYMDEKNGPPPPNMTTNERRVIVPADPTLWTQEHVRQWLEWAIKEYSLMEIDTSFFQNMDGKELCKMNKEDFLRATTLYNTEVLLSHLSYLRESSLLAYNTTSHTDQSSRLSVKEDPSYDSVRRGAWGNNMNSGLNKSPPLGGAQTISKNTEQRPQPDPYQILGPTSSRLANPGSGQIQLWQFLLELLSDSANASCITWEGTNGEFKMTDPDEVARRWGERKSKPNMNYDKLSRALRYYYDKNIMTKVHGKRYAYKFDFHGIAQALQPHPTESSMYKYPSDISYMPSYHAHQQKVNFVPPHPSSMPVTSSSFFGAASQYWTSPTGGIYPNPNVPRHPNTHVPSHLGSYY
# Method in brief: (§1)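 Beads coated with glutathione captured GST-fused human transcription factors that had been expressed in yeast, and the factors were then given DNA barcodes and pooled with a tag-only sample. The pools were incubated with 200 nmole of a random double-stranded 16-mer DNA library in Tris/NaCl/DTT/glycerol buffer for 30 min at room temperature, washed, crosslinked with 0.1% formaldehyde and proximity-ligated with BsaI/T4 ligase at 37 °C for 1 h. PCR amplification and Illumina NextSeq500 sequencing came last. Binding signal is each hexamer's read frequency for a factor divided by its frequency for the tag-only sample.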
# [2] = target: T2, ELK1 (Homo sapiens, UniProt P19419 1-428); conditions: protein: recombinant; tags: N-terminal GST; dsDNA, one strand shown
# T2 sequence: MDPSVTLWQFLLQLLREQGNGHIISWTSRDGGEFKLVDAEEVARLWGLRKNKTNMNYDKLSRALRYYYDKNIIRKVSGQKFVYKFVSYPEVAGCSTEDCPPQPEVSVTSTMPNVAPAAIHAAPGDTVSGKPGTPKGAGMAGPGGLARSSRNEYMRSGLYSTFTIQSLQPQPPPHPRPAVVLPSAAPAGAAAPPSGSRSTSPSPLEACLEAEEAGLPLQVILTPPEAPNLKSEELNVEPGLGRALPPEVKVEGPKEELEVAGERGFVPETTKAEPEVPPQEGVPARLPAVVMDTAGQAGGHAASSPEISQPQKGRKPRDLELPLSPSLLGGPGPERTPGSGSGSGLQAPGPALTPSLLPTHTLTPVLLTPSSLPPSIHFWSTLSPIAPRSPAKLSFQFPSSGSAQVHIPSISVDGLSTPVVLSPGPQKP
# Method in brief: as §1
# [3] = target: T3, GABPA (Homo sapiens, UniProt Q06546 1-454); conditions: protein: recombinant; tags: N-terminal GST; dsDNA, one strand shown
# T3 sequence: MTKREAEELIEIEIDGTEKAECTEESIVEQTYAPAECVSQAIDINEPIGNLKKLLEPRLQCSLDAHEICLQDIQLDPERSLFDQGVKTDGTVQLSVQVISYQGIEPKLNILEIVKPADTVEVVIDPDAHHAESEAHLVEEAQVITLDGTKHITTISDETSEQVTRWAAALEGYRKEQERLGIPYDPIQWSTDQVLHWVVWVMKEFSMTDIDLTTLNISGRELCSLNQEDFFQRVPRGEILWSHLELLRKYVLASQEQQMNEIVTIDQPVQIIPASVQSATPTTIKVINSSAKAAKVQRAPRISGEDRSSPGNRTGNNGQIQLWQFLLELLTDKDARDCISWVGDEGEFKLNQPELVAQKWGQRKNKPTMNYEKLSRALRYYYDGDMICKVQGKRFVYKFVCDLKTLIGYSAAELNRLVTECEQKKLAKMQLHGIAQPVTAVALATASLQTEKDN
# Method in brief: as §1
# [4] = target: T4, ERG (Homo sapiens, UniProt P11308 1-479); conditions: protein: recombinant; tags: N-terminal GST; dsDNA, one strand shown
# T4 sequence: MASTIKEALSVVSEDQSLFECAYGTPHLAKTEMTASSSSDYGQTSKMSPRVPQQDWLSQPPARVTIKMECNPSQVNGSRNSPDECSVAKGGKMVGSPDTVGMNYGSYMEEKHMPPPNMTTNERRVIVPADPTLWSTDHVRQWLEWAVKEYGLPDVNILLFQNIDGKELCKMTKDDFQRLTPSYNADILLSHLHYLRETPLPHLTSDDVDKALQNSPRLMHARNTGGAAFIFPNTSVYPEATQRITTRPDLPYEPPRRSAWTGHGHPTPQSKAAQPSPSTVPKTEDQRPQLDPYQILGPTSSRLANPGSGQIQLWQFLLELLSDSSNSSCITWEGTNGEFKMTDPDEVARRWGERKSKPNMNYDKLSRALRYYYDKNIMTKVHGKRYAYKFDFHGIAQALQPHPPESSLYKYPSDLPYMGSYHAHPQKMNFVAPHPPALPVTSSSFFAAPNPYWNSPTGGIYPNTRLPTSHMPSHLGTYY
# Method in brief: as §1
# [5] = target: ELF1 (Homo sapiens, UniProt P32519 1-619); conditions: protein: recombinant; tags: N-terminal GST; dsDNA, one strand shown
# Method in brief: as §1
# [6] = target: T5, EHF (Homo sapiens, UniProt Q9NZC4 1-300); conditions: protein: recombinant; tags: N-terminal GST; dsDNA, one strand shown
# T5 sequence: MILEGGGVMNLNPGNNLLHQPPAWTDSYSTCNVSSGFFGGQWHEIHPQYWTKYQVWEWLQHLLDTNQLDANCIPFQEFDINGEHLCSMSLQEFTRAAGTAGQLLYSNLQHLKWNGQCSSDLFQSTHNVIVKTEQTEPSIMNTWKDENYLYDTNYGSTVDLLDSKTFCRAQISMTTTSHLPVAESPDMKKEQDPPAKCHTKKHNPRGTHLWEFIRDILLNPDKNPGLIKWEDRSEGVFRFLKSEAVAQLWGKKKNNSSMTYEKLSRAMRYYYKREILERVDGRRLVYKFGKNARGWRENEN
# Method in brief: as §1
# [7] = target: SPI1 (Homo sapiens, UniProt P17947 1-270); conditions: protein: recombinant; tags: N-terminal GST; dsDNA, one strand shown
# Method in brief: as §1
# [8] = target: SPIB (Homo sapiens, UniProt Q01892 1-262); conditions: protein: recombinant; tags: N-terminal GST; dsDNA, one strand shown
# Method in brief: as §1
# [9] = target: T6, ELK3 (Homo sapiens, UniProt P41970 1-407); conditions: protein: recombinant; tags: N-terminal GST; dsDNA, one strand shown
# T6 sequence: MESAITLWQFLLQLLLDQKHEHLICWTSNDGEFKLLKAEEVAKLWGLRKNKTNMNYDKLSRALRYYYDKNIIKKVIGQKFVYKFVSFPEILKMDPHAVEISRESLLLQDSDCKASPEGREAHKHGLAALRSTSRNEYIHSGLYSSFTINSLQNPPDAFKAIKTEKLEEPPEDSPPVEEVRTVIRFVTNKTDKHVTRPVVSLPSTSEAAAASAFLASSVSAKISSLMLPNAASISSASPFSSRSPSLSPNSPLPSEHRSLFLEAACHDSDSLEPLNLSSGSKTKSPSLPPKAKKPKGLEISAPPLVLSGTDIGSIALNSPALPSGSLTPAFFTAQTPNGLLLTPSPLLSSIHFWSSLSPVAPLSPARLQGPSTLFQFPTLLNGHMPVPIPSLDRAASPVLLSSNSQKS
# Method in brief: as §1
# [10] = target: T7, FEV (Homo sapiens, UniProt Q99581 1-238); conditions: protein: recombinant; tags: N-terminal GST; dsDNA, one strand shown
# T7 sequence: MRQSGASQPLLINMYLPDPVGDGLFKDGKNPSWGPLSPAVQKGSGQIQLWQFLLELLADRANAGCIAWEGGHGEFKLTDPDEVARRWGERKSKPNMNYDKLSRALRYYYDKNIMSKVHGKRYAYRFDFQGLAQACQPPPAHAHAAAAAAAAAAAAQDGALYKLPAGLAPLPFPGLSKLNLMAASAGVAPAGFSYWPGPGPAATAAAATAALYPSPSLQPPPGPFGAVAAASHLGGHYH
# Method in brief: as §1
# [11] = target: ETV5 (Homo sapiens, UniProt P41161 1-510); conditions: protein: recombinant; tags: N-terminal GST; dsDNA, one strand shown
# Method in brief: as §1
# [12] = target: HSF1 (Homo sapiens, UniProt Q00613 1-529); conditions: protein: recombinant; tags: N-terminal GST; chain copies: 3; dsDNA, one strand shown
# Method in brief: as §1
# [13] = target: T8, SPIC (Homo sapiens, UniProt Q8N5J4 1-248); conditions: protein: recombinant; tags: N-terminal GST; dsDNA, one strand shown
# T8 sequence: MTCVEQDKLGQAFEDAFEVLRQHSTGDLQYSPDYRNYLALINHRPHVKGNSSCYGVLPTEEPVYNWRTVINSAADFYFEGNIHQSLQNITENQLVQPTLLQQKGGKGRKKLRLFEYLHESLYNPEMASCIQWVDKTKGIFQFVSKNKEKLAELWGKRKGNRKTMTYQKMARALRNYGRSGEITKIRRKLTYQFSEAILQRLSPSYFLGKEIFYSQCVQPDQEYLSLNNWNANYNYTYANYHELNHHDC
# Method in brief: as §1
# [14] = target: ELF4 (Homo sapiens, UniProt Q99607 1-663); conditions: protein: recombinant; tags: N-terminal GST; dsDNA, one strand shown
# Method in brief: as §1
# [15] = target: T9, ELK4 (Homo sapiens, UniProt P28324-2 1-405); conditions: protein: recombinant; tags: N-terminal GST; dsDNA, one strand shown
# T9 sequence: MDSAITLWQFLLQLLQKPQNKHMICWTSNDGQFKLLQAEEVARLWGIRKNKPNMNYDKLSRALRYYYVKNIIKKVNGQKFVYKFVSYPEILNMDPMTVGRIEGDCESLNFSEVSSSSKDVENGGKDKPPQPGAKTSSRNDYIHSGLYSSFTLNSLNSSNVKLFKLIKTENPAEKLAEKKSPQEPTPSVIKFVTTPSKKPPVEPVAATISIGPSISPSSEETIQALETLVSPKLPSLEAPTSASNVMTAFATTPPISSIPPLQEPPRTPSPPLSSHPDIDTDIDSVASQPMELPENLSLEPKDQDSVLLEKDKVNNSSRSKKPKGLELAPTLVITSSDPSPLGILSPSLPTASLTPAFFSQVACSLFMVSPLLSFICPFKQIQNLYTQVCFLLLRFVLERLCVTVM
# Method in brief: as §1
# [16] = target: T10, ETV2 (Homo sapiens, UniProt O00321 1-342); conditions: protein: recombinant; tags: N-terminal GST; dsDNA, one strand shown
# T10 sequence: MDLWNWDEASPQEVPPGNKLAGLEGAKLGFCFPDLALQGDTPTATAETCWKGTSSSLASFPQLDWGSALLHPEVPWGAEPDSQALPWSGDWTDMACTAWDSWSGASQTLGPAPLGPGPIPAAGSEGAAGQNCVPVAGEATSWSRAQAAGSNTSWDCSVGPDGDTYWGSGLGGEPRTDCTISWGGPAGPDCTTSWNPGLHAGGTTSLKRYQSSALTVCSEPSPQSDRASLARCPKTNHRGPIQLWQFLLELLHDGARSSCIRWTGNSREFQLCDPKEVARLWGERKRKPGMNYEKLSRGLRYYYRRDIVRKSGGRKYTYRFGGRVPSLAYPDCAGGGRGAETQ
# Method in brief: as §1
# [17] = target: T11, ELF3 (Homo sapiens, UniProt P78545 1-371); conditions: protein: recombinant; tags: N-terminal GST; dsDNA, one strand shown
# T11 sequence: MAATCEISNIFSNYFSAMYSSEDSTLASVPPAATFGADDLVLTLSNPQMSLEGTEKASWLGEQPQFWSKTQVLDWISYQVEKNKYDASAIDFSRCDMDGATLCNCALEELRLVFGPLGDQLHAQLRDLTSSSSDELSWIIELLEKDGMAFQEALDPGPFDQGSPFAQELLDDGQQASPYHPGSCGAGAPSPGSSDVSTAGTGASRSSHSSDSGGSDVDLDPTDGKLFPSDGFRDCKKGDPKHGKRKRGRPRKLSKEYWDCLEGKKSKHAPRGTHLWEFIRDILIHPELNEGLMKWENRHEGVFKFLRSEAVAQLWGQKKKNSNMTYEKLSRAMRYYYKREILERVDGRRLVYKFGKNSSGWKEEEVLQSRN
# Method in brief: as §1
# [18] = target: CRX (Homo sapiens, UniProt O43186 1-299); conditions: protein: recombinant; tags: N-terminal GST; dsDNA, one strand shown
# Method in brief: as §1
# [19] = target: ETV1 (Homo sapiens, UniProt P50549 1-477); conditions: protein: recombinant; tags: N-terminal GST; dsDNA, one strand shown
# Method in brief: as §1
# SPIB, sequence (Q01892 whole entry): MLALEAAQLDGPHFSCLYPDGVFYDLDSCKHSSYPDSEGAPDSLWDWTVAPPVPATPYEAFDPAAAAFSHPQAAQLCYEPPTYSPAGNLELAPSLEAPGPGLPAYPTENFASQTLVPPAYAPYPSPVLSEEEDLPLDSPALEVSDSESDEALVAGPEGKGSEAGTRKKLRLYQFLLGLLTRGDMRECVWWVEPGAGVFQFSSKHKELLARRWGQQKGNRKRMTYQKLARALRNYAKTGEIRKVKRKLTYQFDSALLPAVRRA
# ETV1, sequence (P50549 whole entry): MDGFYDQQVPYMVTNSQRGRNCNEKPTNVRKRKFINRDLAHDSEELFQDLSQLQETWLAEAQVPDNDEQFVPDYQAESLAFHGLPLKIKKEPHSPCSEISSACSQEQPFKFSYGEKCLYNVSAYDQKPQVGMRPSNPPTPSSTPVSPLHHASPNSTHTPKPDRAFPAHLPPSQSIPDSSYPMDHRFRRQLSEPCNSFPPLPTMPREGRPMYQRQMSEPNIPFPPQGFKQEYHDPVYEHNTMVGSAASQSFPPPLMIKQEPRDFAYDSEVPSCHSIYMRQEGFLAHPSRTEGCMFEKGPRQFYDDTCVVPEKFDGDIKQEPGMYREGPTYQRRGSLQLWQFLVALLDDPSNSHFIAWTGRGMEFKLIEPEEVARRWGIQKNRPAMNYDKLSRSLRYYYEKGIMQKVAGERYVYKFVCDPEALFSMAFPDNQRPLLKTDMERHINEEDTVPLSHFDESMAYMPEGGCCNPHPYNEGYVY
# ELF1, sequence (P32519 whole entry): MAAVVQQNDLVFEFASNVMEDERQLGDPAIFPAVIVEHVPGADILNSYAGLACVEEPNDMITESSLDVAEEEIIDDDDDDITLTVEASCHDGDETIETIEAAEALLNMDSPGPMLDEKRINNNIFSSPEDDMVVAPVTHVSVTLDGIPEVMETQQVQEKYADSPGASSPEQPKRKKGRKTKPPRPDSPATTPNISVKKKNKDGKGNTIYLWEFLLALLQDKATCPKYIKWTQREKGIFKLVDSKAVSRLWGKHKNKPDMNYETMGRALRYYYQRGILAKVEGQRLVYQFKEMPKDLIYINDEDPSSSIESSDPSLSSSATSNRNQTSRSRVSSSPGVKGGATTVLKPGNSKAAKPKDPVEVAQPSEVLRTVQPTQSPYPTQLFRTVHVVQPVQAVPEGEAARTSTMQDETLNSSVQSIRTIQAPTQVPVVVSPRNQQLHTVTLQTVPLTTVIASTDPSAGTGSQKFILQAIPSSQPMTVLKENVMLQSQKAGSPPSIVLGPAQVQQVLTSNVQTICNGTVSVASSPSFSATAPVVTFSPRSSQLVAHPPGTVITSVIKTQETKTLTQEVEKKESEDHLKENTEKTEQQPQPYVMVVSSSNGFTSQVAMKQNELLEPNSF
# ELF4, sequence (Q99607 whole entry): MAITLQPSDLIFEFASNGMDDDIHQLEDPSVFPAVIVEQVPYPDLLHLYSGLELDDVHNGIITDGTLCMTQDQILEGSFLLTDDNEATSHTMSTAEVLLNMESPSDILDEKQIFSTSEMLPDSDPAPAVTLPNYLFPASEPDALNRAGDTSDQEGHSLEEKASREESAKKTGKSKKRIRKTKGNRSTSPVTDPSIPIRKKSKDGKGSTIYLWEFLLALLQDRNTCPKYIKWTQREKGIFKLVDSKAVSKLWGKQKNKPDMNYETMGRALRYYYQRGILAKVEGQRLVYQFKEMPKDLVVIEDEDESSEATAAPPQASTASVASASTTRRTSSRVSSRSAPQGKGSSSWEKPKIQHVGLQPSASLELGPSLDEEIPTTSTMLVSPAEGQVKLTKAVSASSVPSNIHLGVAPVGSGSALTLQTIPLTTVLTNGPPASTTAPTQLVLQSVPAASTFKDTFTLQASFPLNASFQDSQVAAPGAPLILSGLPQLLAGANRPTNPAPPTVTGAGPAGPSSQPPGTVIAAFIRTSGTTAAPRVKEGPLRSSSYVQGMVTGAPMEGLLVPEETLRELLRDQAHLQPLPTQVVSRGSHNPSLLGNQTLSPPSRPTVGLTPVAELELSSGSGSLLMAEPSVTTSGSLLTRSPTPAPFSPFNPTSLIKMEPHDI
# HSF1, sequence (Q00613 whole entry): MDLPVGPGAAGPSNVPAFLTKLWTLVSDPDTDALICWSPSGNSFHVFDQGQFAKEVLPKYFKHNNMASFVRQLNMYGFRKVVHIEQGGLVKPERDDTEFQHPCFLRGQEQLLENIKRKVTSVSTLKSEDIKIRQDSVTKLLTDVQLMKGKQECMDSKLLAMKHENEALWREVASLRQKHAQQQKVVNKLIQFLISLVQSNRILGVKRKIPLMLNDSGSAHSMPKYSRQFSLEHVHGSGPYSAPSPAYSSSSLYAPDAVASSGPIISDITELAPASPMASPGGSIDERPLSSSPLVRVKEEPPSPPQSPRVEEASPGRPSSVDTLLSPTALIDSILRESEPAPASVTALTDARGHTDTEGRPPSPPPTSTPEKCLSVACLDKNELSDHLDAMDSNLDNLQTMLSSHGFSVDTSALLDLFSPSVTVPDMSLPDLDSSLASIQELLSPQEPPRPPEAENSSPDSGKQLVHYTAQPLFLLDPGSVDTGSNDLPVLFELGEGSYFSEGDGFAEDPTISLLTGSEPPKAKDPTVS
# ETV5, sequence (P41161 whole entry): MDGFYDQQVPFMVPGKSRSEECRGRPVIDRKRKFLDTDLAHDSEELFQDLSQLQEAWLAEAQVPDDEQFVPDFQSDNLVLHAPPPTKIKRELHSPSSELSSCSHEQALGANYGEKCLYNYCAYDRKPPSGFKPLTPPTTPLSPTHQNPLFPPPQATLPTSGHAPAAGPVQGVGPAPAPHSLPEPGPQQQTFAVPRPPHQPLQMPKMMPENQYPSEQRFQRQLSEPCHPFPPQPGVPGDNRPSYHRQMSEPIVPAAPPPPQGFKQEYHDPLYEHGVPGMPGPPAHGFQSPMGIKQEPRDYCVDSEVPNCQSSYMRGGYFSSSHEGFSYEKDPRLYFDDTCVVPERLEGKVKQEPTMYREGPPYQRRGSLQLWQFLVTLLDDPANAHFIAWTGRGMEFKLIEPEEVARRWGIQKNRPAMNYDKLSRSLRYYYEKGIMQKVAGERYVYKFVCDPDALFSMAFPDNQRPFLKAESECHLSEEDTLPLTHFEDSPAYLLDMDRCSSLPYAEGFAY
# CRX, sequence (O43186 whole entry): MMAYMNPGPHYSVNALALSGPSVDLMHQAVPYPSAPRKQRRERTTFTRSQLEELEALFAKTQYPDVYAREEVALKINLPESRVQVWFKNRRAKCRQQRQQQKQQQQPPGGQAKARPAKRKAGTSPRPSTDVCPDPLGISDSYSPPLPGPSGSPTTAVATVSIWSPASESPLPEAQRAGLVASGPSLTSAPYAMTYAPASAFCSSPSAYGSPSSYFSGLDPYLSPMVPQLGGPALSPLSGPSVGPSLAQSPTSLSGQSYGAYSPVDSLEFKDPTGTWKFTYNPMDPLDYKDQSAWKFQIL
sequence,measurement,setting,value
CTCTAC,binding signal,[1],"1.51 fold enrichment (6-mer frequency, TF over GST control)"
same,binding signal,[2],"1.51 fold enrichment (6-mer frequency, TF over GST control)"
same,binding signal,[3],"1.56 fold enrichment (6-mer frequency, TF over GST control)"
same,binding signal,[4],"1.6 fold enrichment (6-mer frequency, TF over GST control)"
same,binding signal,[5],"1.59 fold enrichment (6-mer frequency, TF over GST control)"
same,binding signal,[6],"1.54 fold enrichment (6-mer frequency, TF over GST control)"
same,binding signal,[7],"1.45 fold enrichment (6-mer frequency, TF over GST control)"
same,binding signal,[8],"1.63 fold enrichment (6-mer frequency, TF over GST control)"
same,binding signal,[9],"1.27 fold enrichment (6-mer frequency, TF over GST control)"
same,binding signal,[10],"1.57 fold enrichment (6-mer frequency, TF over GST control)"
same,binding signal,[11],"1.33 fold enrichment (6-mer frequency, TF over GST control)"
same,binding signal,[12],"1.37 fold enrichment (6-mer frequency, TF over GST control)"
same,binding signal,[13],"1.51 fold enrichment (6-mer frequency, TF over GST control)"
same,binding signal,[14],"1.46 fold enrichment (6-mer frequency, TF over GST control)"
same,binding signal,[15],"1.38 fold enrichment (6-mer frequency, TF over GST control)"
same,binding signal,[16],"1.35 fold enrichment (6-mer frequency, TF over GST control)"
same,binding signal,[17],"1.47 fold enrichment (6-mer frequency, TF over GST control)"
same,binding signal,[18],"1.18 fold enrichment (6-mer frequency, TF over GST control)"
same,binding signal,[19],"1.4 fold enrichment (6-mer frequency, TF over GST control)"
